Data published in the supplement of paper PMC11732987, “Enantioselective OTUD7B fragment discovery through chemoproteomics screening and high-throughput optimisation” (Communications Chemistry, 2025).

What was measured:
Experiment in all cases: log2 ratio of Biotin-Ahx-Ub-VS probe labelling (fragment/DMSO); higher = less target engagement (more negative = stronger competition), active = hit call of the paper (q ≤ 0.05, log2 ratio ≤ -1)
Details in all cases: compound concentration: 200 uM; treatment time: 3 h
[1] = molecular target: T1, USP42 (UniProt Q9H9J4)
T1 sequence (whole entry): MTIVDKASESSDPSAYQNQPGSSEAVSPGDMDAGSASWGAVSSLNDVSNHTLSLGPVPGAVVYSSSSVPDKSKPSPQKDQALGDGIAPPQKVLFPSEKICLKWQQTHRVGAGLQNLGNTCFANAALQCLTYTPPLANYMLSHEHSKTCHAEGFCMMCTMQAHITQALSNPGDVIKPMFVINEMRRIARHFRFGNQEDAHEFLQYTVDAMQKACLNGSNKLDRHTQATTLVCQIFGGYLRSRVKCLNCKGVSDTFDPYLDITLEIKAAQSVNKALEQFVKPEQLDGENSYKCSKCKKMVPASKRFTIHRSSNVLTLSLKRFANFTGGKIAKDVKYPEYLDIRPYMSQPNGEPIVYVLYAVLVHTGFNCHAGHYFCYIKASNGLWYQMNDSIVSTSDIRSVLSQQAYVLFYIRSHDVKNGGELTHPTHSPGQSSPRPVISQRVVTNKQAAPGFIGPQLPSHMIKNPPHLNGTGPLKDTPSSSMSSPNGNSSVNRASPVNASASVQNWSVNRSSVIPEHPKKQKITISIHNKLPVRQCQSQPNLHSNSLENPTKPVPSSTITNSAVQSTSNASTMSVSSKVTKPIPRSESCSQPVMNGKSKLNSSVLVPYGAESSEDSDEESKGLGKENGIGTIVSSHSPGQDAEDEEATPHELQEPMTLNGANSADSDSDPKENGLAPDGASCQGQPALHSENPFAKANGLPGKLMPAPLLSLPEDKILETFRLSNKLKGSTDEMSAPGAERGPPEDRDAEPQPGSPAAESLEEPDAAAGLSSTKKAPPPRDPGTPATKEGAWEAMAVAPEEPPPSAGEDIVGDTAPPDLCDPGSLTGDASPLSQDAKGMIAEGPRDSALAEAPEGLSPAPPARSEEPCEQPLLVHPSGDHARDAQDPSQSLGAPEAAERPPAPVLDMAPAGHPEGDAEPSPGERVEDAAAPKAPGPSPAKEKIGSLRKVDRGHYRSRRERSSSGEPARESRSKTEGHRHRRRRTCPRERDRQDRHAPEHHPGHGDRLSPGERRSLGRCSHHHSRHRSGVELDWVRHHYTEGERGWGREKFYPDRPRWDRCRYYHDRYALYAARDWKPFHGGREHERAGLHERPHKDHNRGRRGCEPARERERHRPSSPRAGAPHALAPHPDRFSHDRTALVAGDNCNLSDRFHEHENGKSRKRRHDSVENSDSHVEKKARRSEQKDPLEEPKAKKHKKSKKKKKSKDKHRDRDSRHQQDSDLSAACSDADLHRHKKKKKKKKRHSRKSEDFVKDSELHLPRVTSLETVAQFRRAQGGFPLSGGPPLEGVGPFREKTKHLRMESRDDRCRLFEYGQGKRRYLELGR
Procedure, shortened: (§1)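 Each value is an average log2 ratio of fragment to vehicle, tested by unpaired t-test. The underlying Spectronaut label-free quantities were global-median-normalised, and only proteins with ≥2 unique peptides were included. Triplicate HEK293T lysate samples (495 µg) were exposed to fragment at 200 µM or vehicle for 3 h, then to Biotin-Ahx-Ub-VS at 0.5 µM final for 1 h, before NeutrAvidin enrichment of labelled DUBs, LysC and trypsin digestion, and diaPASEF LC-MS/MS.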

[2] = molecular target: USP46 (UniProt P62068)
Procedure, shortened: as §1

[3] = molecular target: T2, USP47 (UniProt Q96K76)
T2 sequence (whole entry): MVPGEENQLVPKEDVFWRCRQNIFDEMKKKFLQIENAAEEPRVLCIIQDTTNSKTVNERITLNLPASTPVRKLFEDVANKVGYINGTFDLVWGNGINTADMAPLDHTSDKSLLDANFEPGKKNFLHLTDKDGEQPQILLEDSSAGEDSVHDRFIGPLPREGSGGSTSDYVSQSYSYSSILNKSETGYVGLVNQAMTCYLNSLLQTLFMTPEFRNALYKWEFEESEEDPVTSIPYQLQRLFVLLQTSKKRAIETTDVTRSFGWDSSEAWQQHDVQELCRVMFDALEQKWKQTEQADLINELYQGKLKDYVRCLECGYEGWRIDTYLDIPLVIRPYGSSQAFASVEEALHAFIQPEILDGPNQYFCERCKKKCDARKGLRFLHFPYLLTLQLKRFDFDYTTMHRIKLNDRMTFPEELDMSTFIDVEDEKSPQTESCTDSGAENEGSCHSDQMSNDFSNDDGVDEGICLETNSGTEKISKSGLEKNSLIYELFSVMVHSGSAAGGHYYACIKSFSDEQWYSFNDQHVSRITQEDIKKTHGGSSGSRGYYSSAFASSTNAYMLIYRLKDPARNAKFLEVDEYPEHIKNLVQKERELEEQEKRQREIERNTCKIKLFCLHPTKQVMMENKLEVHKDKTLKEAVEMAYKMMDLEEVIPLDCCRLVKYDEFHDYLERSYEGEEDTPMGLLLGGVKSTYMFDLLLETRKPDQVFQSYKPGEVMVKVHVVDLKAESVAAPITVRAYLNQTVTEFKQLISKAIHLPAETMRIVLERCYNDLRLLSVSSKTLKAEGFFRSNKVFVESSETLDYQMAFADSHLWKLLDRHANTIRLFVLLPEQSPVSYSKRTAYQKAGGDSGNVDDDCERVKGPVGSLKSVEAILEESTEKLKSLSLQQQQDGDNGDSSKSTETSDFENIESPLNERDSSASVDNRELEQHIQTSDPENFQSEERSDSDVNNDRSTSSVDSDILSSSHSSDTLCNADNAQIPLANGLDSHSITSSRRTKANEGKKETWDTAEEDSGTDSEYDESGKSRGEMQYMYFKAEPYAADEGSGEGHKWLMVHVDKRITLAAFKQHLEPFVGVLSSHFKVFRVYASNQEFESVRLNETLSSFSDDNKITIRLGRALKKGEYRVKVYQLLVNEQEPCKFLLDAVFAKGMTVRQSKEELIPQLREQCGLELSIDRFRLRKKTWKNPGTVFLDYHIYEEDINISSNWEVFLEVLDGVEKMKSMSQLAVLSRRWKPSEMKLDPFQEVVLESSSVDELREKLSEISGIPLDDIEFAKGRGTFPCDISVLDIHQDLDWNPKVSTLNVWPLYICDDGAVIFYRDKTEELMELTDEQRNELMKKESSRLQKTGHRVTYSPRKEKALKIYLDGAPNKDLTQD
Procedure, shortened: as §1

[4] = molecular target: T3, USP48 (UniProt Q86UV5)
T3 sequence (whole entry): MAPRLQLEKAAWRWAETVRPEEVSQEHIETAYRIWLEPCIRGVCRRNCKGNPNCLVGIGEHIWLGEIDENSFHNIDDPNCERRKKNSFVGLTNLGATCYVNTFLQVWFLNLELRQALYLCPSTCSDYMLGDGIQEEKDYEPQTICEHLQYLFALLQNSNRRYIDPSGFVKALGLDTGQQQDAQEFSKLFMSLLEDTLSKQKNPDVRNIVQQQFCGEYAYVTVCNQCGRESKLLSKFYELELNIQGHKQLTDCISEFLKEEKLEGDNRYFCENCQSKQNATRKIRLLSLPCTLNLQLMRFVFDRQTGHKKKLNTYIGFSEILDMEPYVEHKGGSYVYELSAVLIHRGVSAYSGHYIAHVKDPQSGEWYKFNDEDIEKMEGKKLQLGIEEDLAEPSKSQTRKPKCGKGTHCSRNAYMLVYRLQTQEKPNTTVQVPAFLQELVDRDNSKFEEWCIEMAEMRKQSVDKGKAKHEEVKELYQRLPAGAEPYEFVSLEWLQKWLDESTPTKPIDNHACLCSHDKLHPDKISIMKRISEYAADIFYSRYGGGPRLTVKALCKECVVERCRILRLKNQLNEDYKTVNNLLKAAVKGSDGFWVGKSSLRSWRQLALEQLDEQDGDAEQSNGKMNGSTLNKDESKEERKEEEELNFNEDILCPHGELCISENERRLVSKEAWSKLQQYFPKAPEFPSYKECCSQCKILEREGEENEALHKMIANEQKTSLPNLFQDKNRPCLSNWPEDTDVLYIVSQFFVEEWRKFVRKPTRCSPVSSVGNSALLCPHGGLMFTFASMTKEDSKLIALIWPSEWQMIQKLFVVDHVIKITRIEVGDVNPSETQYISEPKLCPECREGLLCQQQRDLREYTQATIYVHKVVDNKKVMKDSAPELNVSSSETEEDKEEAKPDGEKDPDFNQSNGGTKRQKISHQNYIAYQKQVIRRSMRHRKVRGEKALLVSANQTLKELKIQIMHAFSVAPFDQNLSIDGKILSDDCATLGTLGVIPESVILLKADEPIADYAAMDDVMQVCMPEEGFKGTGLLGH
Procedure, shortened: as §1

[5] = molecular target: T4, USP5 (UniProt P45974)
T4 sequence (whole entry): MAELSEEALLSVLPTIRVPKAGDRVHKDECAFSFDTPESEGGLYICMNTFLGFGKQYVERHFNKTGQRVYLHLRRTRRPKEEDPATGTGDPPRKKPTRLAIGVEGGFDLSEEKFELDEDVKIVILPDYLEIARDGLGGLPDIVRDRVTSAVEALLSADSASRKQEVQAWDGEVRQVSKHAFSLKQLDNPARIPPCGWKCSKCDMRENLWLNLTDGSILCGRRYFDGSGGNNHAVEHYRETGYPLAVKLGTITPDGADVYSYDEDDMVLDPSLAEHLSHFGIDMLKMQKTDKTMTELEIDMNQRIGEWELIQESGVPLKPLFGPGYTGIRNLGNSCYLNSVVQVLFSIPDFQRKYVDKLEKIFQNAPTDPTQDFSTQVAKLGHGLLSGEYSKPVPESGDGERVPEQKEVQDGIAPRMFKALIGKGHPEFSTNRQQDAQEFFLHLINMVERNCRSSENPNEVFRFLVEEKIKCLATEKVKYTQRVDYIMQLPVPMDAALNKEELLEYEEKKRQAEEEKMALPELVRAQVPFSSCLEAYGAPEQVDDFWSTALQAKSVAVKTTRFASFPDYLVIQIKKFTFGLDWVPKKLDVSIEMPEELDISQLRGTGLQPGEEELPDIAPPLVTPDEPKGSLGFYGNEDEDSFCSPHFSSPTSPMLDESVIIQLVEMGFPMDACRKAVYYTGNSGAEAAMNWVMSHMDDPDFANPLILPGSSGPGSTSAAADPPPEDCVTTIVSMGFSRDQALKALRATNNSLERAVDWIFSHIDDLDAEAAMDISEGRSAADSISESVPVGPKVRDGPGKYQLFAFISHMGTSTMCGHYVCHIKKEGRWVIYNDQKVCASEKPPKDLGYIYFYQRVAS
Procedure, shortened: as §1

[6] = molecular target: USP54 (UniProt Q70EL1)
Procedure, shortened: as §1

[7] = molecular target: USP7 (UniProt Q93009)
Procedure, shortened: as §1

[8] = molecular target: T5, USP8 (UniProt P40818)
T5 sequence (whole entry): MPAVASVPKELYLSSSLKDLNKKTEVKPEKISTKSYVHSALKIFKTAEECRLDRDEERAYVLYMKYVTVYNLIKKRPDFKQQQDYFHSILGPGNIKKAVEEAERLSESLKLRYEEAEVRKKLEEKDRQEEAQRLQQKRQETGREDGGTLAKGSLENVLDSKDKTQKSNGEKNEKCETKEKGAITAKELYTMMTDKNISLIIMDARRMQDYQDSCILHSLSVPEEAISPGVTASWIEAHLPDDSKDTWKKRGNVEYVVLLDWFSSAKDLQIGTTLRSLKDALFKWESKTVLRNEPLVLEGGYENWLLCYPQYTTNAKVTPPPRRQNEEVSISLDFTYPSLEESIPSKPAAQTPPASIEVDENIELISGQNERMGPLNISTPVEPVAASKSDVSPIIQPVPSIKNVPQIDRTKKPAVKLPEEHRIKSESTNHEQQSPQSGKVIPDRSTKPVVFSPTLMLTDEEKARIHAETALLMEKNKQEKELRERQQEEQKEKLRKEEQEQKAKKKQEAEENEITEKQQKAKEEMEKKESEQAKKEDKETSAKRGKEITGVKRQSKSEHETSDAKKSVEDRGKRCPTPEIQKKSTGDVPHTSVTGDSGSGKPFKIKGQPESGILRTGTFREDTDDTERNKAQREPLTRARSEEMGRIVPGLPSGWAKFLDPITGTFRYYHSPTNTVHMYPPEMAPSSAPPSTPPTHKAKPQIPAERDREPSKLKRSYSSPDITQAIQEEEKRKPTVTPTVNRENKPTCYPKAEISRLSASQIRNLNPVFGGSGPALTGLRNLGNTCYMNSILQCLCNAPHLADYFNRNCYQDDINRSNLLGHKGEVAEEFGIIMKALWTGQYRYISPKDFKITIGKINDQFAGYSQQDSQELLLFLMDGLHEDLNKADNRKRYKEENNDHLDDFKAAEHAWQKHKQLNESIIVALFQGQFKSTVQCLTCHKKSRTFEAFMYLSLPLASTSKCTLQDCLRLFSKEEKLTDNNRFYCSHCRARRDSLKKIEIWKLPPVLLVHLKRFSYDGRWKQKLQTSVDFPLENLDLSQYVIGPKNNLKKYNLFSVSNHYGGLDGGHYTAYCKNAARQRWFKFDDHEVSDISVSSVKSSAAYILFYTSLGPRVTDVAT
Procedure, shortened: as §1

[9] = molecular target: USP9X (UniProt Q93008)
Procedure, shortened: as §1

[10] = molecular target: UniProt O00487
Procedure, shortened: as §1

Measured: log2 ratio of Biotin-Ahx-Ub-VS probe labelling

Chain of USP9X (Q93008 whole entry): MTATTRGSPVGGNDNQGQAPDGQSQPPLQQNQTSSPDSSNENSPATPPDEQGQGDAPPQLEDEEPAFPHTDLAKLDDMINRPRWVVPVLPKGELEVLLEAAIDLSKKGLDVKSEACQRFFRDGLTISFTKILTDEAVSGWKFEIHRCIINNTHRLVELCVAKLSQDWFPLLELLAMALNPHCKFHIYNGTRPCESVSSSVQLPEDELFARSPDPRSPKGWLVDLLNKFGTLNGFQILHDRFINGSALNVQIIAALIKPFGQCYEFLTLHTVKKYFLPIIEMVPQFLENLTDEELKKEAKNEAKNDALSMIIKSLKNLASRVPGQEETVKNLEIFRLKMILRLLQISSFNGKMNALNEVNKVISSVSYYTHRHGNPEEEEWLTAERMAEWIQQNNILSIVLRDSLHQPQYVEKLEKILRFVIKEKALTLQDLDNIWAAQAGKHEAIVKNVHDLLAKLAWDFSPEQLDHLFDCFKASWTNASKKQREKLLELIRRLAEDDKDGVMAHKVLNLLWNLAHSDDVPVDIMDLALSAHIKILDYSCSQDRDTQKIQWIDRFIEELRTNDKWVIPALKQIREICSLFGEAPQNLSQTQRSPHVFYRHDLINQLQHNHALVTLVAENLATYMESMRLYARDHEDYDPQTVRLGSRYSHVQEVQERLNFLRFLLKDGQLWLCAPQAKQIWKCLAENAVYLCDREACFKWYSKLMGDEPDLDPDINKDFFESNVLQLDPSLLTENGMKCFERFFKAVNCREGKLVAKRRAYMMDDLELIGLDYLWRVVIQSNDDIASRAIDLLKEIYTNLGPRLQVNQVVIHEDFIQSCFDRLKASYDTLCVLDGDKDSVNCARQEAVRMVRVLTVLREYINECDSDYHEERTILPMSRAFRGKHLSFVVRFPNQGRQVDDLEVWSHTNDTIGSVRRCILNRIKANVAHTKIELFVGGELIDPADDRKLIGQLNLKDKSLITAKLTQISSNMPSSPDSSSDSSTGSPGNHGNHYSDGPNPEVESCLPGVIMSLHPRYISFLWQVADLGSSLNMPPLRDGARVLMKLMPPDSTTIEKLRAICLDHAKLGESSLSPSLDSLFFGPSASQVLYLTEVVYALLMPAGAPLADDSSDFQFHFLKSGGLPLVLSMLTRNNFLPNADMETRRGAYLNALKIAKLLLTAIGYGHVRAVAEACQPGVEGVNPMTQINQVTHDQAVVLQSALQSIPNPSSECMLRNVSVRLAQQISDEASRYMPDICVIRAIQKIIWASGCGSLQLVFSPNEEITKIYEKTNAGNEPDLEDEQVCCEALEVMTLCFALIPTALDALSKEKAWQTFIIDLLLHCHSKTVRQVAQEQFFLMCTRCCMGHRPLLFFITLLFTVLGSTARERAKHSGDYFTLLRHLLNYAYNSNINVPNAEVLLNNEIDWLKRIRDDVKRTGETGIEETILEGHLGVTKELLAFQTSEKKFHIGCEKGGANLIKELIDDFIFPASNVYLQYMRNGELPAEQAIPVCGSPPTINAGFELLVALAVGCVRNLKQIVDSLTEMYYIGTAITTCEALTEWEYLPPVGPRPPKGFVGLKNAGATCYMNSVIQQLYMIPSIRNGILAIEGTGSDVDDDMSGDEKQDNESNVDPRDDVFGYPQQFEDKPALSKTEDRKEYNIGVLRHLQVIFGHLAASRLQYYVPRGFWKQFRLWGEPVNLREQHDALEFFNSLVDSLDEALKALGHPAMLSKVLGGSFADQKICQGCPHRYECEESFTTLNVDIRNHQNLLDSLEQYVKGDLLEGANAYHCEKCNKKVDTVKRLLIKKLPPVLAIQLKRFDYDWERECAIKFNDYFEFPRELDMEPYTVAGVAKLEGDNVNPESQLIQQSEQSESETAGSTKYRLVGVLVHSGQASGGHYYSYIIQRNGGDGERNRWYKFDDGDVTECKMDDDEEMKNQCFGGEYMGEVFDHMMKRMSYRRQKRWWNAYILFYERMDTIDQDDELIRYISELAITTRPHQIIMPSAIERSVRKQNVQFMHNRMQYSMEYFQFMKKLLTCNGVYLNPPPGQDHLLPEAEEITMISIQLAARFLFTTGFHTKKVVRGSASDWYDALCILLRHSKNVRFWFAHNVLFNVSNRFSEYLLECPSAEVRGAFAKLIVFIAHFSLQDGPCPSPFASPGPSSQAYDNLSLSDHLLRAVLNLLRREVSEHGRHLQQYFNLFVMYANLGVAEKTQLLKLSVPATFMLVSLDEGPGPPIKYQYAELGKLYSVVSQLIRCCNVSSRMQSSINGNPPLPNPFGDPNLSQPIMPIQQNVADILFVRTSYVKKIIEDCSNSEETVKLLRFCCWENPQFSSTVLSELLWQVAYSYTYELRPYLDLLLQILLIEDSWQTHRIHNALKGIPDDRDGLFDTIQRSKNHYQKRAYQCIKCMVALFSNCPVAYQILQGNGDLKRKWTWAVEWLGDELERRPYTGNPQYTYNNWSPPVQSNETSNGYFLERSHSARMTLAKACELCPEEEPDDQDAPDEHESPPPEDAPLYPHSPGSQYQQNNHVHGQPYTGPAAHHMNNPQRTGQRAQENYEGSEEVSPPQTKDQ
Chain of UniProt O00487 (O00487 whole entry): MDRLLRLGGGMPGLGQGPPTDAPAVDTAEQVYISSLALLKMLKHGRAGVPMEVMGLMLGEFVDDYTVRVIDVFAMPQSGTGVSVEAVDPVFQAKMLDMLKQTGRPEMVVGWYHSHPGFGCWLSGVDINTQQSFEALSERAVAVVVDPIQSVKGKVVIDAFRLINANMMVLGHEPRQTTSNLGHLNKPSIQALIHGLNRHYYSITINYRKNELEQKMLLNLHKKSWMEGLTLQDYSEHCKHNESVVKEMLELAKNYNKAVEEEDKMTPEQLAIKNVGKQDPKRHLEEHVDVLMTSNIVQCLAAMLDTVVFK
Chain of USP7 (Q93009 whole entry, looked up): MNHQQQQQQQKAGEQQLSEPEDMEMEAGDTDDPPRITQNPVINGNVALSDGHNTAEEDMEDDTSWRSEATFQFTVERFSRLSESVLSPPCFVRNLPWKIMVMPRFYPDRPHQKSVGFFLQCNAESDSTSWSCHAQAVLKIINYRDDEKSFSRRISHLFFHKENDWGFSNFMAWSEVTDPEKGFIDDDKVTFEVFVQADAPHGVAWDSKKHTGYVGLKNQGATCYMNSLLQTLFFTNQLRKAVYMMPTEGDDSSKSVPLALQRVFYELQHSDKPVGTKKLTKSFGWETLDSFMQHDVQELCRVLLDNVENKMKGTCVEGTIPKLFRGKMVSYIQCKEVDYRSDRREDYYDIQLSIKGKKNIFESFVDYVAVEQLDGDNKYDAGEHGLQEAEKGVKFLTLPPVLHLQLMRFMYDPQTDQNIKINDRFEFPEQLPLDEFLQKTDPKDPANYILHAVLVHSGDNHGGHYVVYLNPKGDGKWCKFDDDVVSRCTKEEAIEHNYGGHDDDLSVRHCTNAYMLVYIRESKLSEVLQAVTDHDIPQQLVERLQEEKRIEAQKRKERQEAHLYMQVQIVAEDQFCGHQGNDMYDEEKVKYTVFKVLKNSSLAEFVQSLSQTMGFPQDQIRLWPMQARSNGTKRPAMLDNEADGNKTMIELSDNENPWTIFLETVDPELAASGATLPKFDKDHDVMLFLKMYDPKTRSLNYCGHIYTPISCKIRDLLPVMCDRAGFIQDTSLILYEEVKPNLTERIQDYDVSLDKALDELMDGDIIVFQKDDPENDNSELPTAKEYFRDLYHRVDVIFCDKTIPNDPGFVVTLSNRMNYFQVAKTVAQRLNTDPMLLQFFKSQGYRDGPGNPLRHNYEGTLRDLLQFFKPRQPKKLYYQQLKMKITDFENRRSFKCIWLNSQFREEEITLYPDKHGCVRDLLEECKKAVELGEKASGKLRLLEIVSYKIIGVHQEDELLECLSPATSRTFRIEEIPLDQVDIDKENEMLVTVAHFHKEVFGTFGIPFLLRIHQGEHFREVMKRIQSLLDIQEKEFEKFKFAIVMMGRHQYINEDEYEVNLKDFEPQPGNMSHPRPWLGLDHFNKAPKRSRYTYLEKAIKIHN
Chain of USP46 (P62068 whole entry): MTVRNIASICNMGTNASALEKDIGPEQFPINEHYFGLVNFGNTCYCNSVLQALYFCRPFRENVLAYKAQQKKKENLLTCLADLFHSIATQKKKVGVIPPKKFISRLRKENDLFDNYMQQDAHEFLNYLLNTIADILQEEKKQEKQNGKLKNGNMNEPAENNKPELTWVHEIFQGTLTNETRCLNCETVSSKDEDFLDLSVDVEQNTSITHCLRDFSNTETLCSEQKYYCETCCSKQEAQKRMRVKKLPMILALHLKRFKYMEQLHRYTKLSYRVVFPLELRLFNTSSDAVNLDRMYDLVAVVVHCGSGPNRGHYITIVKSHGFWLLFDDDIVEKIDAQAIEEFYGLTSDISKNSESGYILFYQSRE

O=C(CCl)N1CCC(=C(F)CO)C1
inactive: [1] 0.374 | [2] 0.0599 | [3] 0.0525 | [4] 0.0406 | [5] 0.108 | [6] 0.0848 | [7] 0.0769 | [8] 0.0438 | [9] 0.0939 | [10] 0.129
